From PubChem
Only a sample is shown.
aSyn UTR act: Activators working through SNCA 5'UTR binding (MLPCN) | actives 7.1% (n = 300,000) | activity score, % (tested at 7.5 µM), hits read low | alpha-synuclein 5'UTR reporter, activators screen; in the data active means activity score below about -60%
Starred values were filed as active, the others as inactive.

SMILES | aSyn UTR act
O=C(COc1ccc(F)cc1)c1c(O)cc(O)cc1O | -79.4*
Cc1ccccc1Cn1c(O)c(N=NC(=S)Nc2ccccc2F)c2ccccc21 | 72.5
CCOC(=O)Cc1cc(-c2ccc(OC)cc2)nc2ccc3ccccc3c12 | -117.1*
CC(c1nccs1)N(C)C(=O)c1cn(Cc2cccc3ccccc23)nn1 (centres undefined) | -86.2*
O=C(Nc1ccc(Cl)cc1)c1ccc2c(c1)OCO2 | -83.5*
Cc1cc(C)c2c3c(sc2n1)C(c1cccc(F)c1)C(C#N)=C(N)O3 (centres undefined) | -76.0*
C/C(=N\Nc1nc(C)c(C)s1)c1ccc([N+](=O)[O-])cc1 | -130.0*
Nc1nc(Nc2ccccc2)nc2ccccc12 | -82.4*
Cc1ccc(NC(=O)CSc2nnc(-c3ccccc3C)o2)cc1C | -88.7*
CC(=O)Nc1cccc(-c2cn3ccc(C)cc3n2)c1 | -107.4*
CCCCN(CC)CCNC(=O)c1cc2c(=O)n(CC)c3ccccc3c2s1 | -274.3*
NC(=O)CSCc1nc2ccccc2s1 | -64.7*
Cc1ccc(-c2cc(C(=O)NCc3cnn(C)c3C)c3cc(Br)ccc3n2)cc1 | -63.9*
N#Cc1nc(-c2cccs2)oc1NCCc1ccccc1 | -111.3*
N#Cc1cn(-c2ccccc2)nc1-c1ccco1 | -147.0*
COCCNc1ncnc2c1cnn2-c1ccc(Cl)cc1 | -77.9*
O=C(Nc1ccccc1)Nc1ccccc1Br | -93.6*
Cc1cccn2cc(CSc3ccccc3N)nc12 | -117.2*
CN(C)c1cccc(/C=C(\C#N)c2ccccc2)c1 | -154.5*
O=C(Nc1ccccc1)Nc1ccc2ccccc2n1 | -89.1*
O=C(NCCc1ccccc1)/C(=N\O)c1ccccc1 | -106.7*
O=C(Nc1ccc([N+](=O)[O-])cc1)C(Cc1ccccc1)N1C(=O)c2cccc3cccc(c23)C1=O (centres undefined) | 55.9
C/C(=N\NC(=S)Nc1cccc(C)c1)c1ccccc1 | -99.6*
CC(=O)COc1ccc2c(c1C)O/C(=C\c1ccco1)C2=O | -212.7*
Cc1cccc(/C(N)=N/OC(=O)c2ccc(F)cc2)c1 | -141.5*
SMILES | aSyn UTR act
Nc1ccc(C(=O)N/N=C/c2cn(Cc3cccc(F)c3)c3ccccc23)cc1 | 69.8
Oc1ccc(-c2[nH]ncc2-c2ccc(Cl)cc2)c(O)c1 | -62.5*
COc1ccc2nc(C)cc(N/N=C/c3cccc(OC)c3O)c2c1 | 99.8
COc1ccc(/C=C/C(=O)Nc2cc(=O)n(C)c(=O)n2C)cc1 | -104.0*
CN(C)S(=O)(=O)Oc1cccc(C(=O)Nc2ccccc2Cl)c1 | -91.3*
O=C(CNC(=O)c1ccco1)Nc1ccc(Cl)cc1 | -69.6*
Cc1oc(-c2ccc(Cl)cc2)nc1CS(=O)CC(=O)NCCCN1CCCC(C)C1 (centres undefined) | -90.9*
Cc1ccc2[nH]c(SCC(=O)N3CCOCC3)nc2c1C | -110.4*
Cc1cc(/C=C\c2ccccc2)nc2ccccc12 | -215.6*
N#CC1=C(SCC(=O)Nc2ccccc2)NC(=O)CC1c1ccc(O)cc1 (centres undefined) | -128.0*
COc1cnc(-c2ccccn2)nc1N(C)c1ccccc1 | 88.6
O=C(CN1C(=O)S/C(=C\C=C\c2ccccc2)C1=O)Nc1cccc(O)c1 | -218.4*
CCOC(=O)c1ccc(NC(=S)Nc2ccc(Br)cc2N)cc1 | -114.0*
CN(C)CCCN(C(=O)c1ccc(Br)s1)c1nc2cc3c(cc2s1)OCCO3 | -68.9*
Cc1ccc(-c2cc(C(=O)N3CCOCC3)no2)cc1 | 66.9
COc1ccc2oc3ccccc3c(=O)c2c1 | -161.5*
Cc1cc(N2CCN(C(=O)c3ccco3)CC2)n2ncc(-c3ccccc3)c2n1 | -78.5*
O=c1cc(-c2ccccc2)nc2cc(-c3ccc(F)cc3)[nH]n12 | -109.4*
N/C(=N\OC(=O)COc1ccccc1)c1cccnc1 | -112.8*
CCC(=O)Nc1cccc(C(=O)OCC(=O)c2ccccc2Cl)c1 | -171.5*
S=C(N/N=C/c1ccc(Cl)c(Cl)c1)Nc1ccccc1Cl | -80.8*
Cc1nc(NC(=O)c2ccc(Br)o2)ccc1Br | -151.5*
CCn1cnc2cc(NCc3ccc(OC)cc3)ccc21 | -100.7*
N#Cc1cccc(NC(=O)CSc2nnc(-c3n[nH]c4ccccc34)o2)c1 | -276.5*
O=C(c1cc2ccccc2oc1=O)N(Cc1ccccc1)C1CCS(=O)(=O)C1 (centres undefined) | -88.4*
SMILES | aSyn UTR act
CN(C)c1ccc(-c2nnc(-c3ccc(S(=O)(=O)C(F)F)cc3)o2)cc1 | -62.8*
O=C(COc1ccc(Cl)cc1Br)Nc1ccncc1 | -146.5*
Cn1cc(Cl)cc(C(=O)Nc2ccccc2)c1=O | -133.2*
O=C(/C=C/c1ccc(F)cc1)NCCC1=CCCCC1 | -105.3*
C/C(=N/Nc1nc(-c2ccc(Cl)cc2)cs1)c1cccs1 | -74.9*
COc1ccc(NCc2nc3ccccc3n2CCOc2ccc(C)cc2)cc1 | -114.2*
